Among the data in PubChem BioAssay are composite z-score and z-score values, retold here.

Calls of active or inactive are those of the source. Unless noted, no rule for the calls is given here.

The subject of assay [1] is XIP peptide (Xip251-270) binding. Nature of the assay: XIP fragment 251-270 binding compounds – biochemical, small-molecule microarray, fluorescence 635/667 nm, 0.1 µg/mL protein, primary screen (AID 1182). The note with it: fluorescent protein binding, 635 nm, higher = more signal, called active from +8 up or from −8 down.
The subject of the next assay is XIP peptide (Xip251-270). Briefly: compounds binding XIP fragment 251-270 – biochemical, small-molecule microarray, fluorescence 635/667 nm, 0.5 µg/mL protein, primary screen (AID 1183). The settings on record: fluorescence 635 nm, higher = more signal.
The nature of assay [2]: blood-stage malaria parasite viability loss – strain 3D7, DAPI fluorescence, 100 nL, primary screen (AID 1184).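 Also: parasites grown inside human red blood cells in medium with human serum.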 The settings on record: P. falciparum 3D7 growth, 3 d, higher = more signal.
Assay [3] addresses Homeobox protein Hox-A13 (Mus musculus) (UniProt Q62424). Briefly: disruptors of Hoxa13 oligonucleotide interaction – biochemical, fluorescence polarization, labeled oligonucleotide, primary screen (AID 1185). The settings on record: Hoxa13:DNA binding, 15 min, higher = more signal, called active from +8 up or from −8 down. (In general: Polarisation of emitted light reports the rotation of a fluorescent probe.)

Assay [4] in a line: blockers of DNA damage checkpoint Chk1 activation – imaging, HeLa, hydroxyurea, phospho-Chk1 antibody, percent positive cells, primary screen (AID 1186). The settings on record: hydroxyurea-induced phospho-Chk1 immunofluorescence imaging, higher = more signal.
A short description of assay [5]: blockers of DNA damage checkpoint Chk1 activation – imaging, HeLa, hydroxyurea, phospho-Chk1 nuclear intensity, primary screen (AID 1187). The note with it: hydroxyurea-induced phospho-Chk1 immunofluorescence imaging, higher = more signal.

Homeobox protein Hox-A13 (Mus musculus), sequence (Q62424 whole entry, looked up): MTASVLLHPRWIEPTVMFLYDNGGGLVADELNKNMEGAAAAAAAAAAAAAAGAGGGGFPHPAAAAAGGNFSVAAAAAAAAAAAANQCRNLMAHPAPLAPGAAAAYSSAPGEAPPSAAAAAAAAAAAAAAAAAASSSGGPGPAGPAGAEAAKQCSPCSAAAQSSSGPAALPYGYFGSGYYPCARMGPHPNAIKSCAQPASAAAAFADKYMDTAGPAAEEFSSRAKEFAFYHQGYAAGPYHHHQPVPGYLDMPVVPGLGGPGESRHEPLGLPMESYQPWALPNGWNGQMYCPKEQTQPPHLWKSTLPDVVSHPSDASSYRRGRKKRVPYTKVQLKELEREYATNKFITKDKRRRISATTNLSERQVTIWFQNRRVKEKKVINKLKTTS

In the case of `CN1C(=O)C2C=CC(C(O)C3=C[C@H]4C[C@@H](C3)C4(C)C)N(Nc3ccccc3)C2C1=O` (some centres undefined), the results for the composite z-score (in assay [1]; with XIP peptide (Xip251-270)) were 0.654 (inactive) and 0.151, respectively. Further, the z-score is 0.821 in assay [2], -3.75 (inactive) in assay [3], -0.556 (inactive) in assay [4] and -0.864 (inactive) in assay [5].
Regarding `C=CC[C@]1(C(=O)NCCCOC)N=C(c2ccc(OCCCO)cc2)O[C@H]1c1ccccc1N=[N+]=[N-]`, the composite z-score is 0.403 (inactive) in assay [1] and 0.707 in the assay with XIP peptide (Xip251-270). For the same compound, the z-score was -1.99 in assay [2], -3.07 (inactive) in assay [3], -0.432 (inactive) in assay [4] and 0.0181 (inactive) in assay [5].
Consider `NCCCCCNC(=O)[C@@H]1C[C@@H]2C(=O)NCC(=O)N2[C@@H]1c1ccc(O)cc1`, for which the composite z-score in assay [1] is 0.715 (inactive); with XIP peptide (Xip251-270) it was 0.416. Moreover, the z-score was 0.112 in assay [2], -1.06 (inactive) in assay [3], -0.44 (inactive) in assay [4] and -0.316 (inactive) in assay [5].
On to `O=C1c2ccccc2[C@@]2(Cc3ccccc3N(CCN3CCOCC3)C2=O)[C@H](c2ccc(CO)cc2)N1Cc1ccccc1`, for which the composite z-score was -0.178 (inactive) in assay [1] and 0.206 in the assay on XIP peptide (Xip251-270). The z-score in assay [2] was -0.119; in assay [3], -0.421 (inactive); in assay [4], -0.305 (inactive); in assay [5], -0.0278 (inactive).
As to `C=C(/C(=C/C[C@@H](OC(C)=O)c1ccc(OCCO)cc1)c1cnc2ccccc2c1)C(C)C`, the values for the composite z-score (in assay [1]; with XIP peptide (Xip251-270)) were 0.174 (inactive) and 0.178, respectively. The z-score in assay [2] was -3; in assay [3] it was -4.09 (inactive); in assay [4], -1.03 (inactive); in assay [5], -0.163 (inactive).
For the compound `CN(C)CCCC[C@@H]1NC(=O)[C@H]2C[C@@H](C(=O)NCCCCCNC(=O)CS)[C@@H](c3cccc(OCCO)c3)N2C1=O`, the figures for the composite z-score (in assay [1]; with XIP peptide (Xip251-270)) were 1.2 (inactive) and 0.567, respectively. The z-score was -0.103 in assay [2], -3.25 (inactive) in assay [3], -0.244 (inactive) in assay [4] and -0.144 (inactive) in assay [5].
As to `CCOC(=O)C1=CCC(c2ccc(C)cc2)N(S(=O)(=O)c2ccc(C)cc2)C1` (centres undefined), the composite z-score in assay [1] is 0.34 (inactive); with XIP peptide (Xip251-270), 0.46. Further, the z-score is -1.65 in assay [2], -2.32 (inactive) in assay [3], 0.283 (inactive) in assay [4] and 0.449 (inactive) in assay [5].
Turning to `COc1ccc([Si](C)(C)[C@H]2[C@H](CC(=O)N3Cc4ccccc4C[C@H]3CO)O[C@@]3(C(=O)N(Cc4ccc(N5CCC5=O)cc4)c4ccccc43)[C@@H]2C)cc1`, the values for the composite z-score (in assay [1]; with XIP peptide (Xip251-270)) were 0.0316 (inactive) and 0.817, respectively. Moreover, the z-score in assay [2] is -1.95; in assay [3] it was -3.83 (inactive); in assay [4], -0.176 (inactive); in assay [5] it was -0.0862 (inactive).
For the compound `C=C/C=C/[C@H]1C(=C)CN([C@@H](Cc2ccccc2)C(=O)OC)[C@@H]1[C@H](O)Cc1ccccc1`, the composite z-score in assay [1] was -0.245 (inactive); in the assay with XIP peptide (Xip251-270) it was 0.497. In addition, the z-score in assay [2] is -1.2; in assay [3], -1.43 (inactive); in assay [4] it was -0.0246 (inactive); in assay [5], -0.368 (inactive).
For the compound `COc1ccc(C(=O)Nc2ccc(CN3C(=O)[C@@]4(O[C@@H](CC(=O)N5CCC[C@H]5CO)[C@H]([Si](C)(C)c5ccc(OC)cc5)[C@H]4C)c4ccccc43)cc2)cc1`, the composite z-score is 0.135 (inactive) in assay [1] and 0.703 in the assay with XIP peptide (Xip251-270). For the same compound, the z-score is -0.183 in assay [2], -3.33 (inactive) in assay [3], -0.0567 (inactive) in assay [4] and 0.829 (inactive) in assay [5].
As for `C=CCN1C(=O)[C@@]2(O[C@@H](CCO)[C@H]([Si](C)(C)c3ccc(OC)cc3)[C@H]2C)c2cc(NC(=O)c3ccc(OC)cc3)ccc21`, the figures for the composite z-score (in assay [1]; in the assay on XIP peptide (Xip251-270)) were 0.574 (inactive) and 0.208, respectively. Besides, the z-score was -2.77 in assay [2], -4.58 (inactive) in assay [3], -0.176 (inactive) in assay [4] and 0.416 (inactive) in assay [5].
Regarding `C#CCN(CC1=CCCCC1)[C@H](c1ccccc1Br)[C@@H](O)Cc1ccccc1`, the composite z-score in assay [1] was 0.0838 (inactive); in the assay on XIP peptide (Xip251-270), -0.43. In addition, the z-score was 0.47 in assay [2], -0.843 (inactive) in assay [3], -0.164 (inactive) in assay [4] and -0.155 (inactive) in assay [5].
For the compound `COCCOC(=O)N1C(=O)[C@@]2(c3cc(C#CCCO)ccc31)[C@H](C(=O)N1CCc3cc(OC)c(OC)cc3C1)[C@H]1C(=O)O[C@H](c3ccccc3)[C@H](c3ccccc3)N1[C@@H]2c1ccc(O)cc1`, the composite z-score in assay [1] is 1.55 (inactive); in the assay with XIP peptide (Xip251-270), 0.798. The z-score in assay [2] is -0.439; in assay [3], -2.01 (inactive); in assay [4], -0.463 (inactive); in assay [5] it was -0.656 (inactive).
As to `C=CCNC(=O)[C@@H]1[C@H]2C(=O)O[C@H](c3ccccc3)[C@H](c3ccccc3)N2[C@H](c2ccc(OCCO)cc2)[C@@]12C(=O)Nc1ccc(C#CCCO)cc12`, the composite z-score in assay [1] is 0.95 (inactive); in the assay on XIP peptide (Xip251-270) it was 0.77. The z-score is -1.02 in assay [2], -3.63 (inactive) in assay [3], 0.0523 (inactive) in assay [4] and 0.205 (inactive) in assay [5].
